# Screen size: about 48,000 compounds; about 13,000 (27%) showed an effect of 50% or more. This is one part of the list.
# Tested on: Wolbachia pipientis
# Assay: Anti-Wolbachia Cell-Based Screen
# Format: functional
# Design: scale not given: in the data most compounds retested in dose-response had high values
# Conditions: 5 µM
row,SMILES,Percent Effect [%]
1,Cc1noc(Cl)c1CCC(=O)N1CCC(CC(N)=O)CC1,-2.795
2,Cc1ccc(C(NC(=O)CC2CCN(C(C)C)CC2)C(=O)O)cc1 (stereo not drawn),-11.69
3,CCOCCN1CCN(CC(=O)N2CCC2)CC1CC (stereo not drawn),109.6
4,CN(Cc1nccs1)c1nccc(N2CCN[C@H]3CS(=O)(=O)C[C@H]32)n1,-5.478
5,O=C(NCC(O)c1ccc(F)cc1)C1CCN(C2CCCCC2)CC1 (stereo not drawn),4.274
6,CC(C)N1CCCc2sc(C(=O)NC3CC3)nc21,-0.2474
7,CN(C)C(=O)c1ccn(-c2ccc3ccccn23)n1,2.89
8,CN(C(=O)c1ccc(Cl)cn1)c1ccccc1S(C)(=O)=O,-14.63
9,O=C1CN(C(=O)C2CCOCC2)CCN1Cc1ccc(Cl)cc1,-5.322
10,CCC1CCC(N(Cc2cc(=O)n(C)c(=O)n2C)C2CC2)CC1 (stereo not drawn),-6.586
11,CCN(CC)C(=O)Cn1c(C)cc2nc(SC)n(CC(C)C)c(=O)c21,2.572
12,CCOC(=O)COC1CCN(C(C)=O)CC(=O)N(C)c2ccccc21 (stereo not drawn),107.2
13,OCCN1CCC(CNCc2ccc(Br)cc2)CC1,-27.23
14,O=C(O)C(F)(F)F.O=C([C@H]1CCCO1)N1CCCC2(COCCN(c3ccccc3)C2)C1 (stereo partly drawn),121.5
15,COc1ccc(CC(=O)N2CCC(c3nnc4n3CCC4)CC2)cc1F,-6.133
16,CCc1nnc2n1CCN(Cc1csc(-c3ccc(C)o3)n1)C2,-1.199
17,N#Cc1cccnc1N1CCCC(CO)(Cc2ccc(F)cc2)C1 (stereo not drawn),-22.45
18,Cc1nc(CSCCC(=O)NCc2ccc(N(C)C)cc2)cs1,100.6
19,COCCCN1C(=O)CC[C@H]2CN(c3cnc4ccccc4n3)CC[C@H]21,2.221
20,CCN(CC)Cc1cc(=O)n2c(n1)CN(C(=O)c1ccc[nH]1)CCC2,89.92
21,O=C(NCCC1CCCCO1)c1cc(COc2cncc(Cl)c2)on1 (stereo not drawn),-5.256
22,COc1c(C2CCCN2C(=O)c2ccc3[nH]cnc3c2)c(C)nn1C (stereo not drawn),128.2
23,O=C(NCCCn1cccn1)C1(c2ccc(F)cc2)CC1,-8.161
24,COCCN1C[C@H]2CC[C@@]3(N=C(C)N(CC4CC4)C3=O)[C@H]2C1.O=C(O)C(F)(F)F,-0.9614
25,O=C(O)C(F)(F)F.O=C(c1cccs1)N1CCOCC2(C1)CN(c1cccnc1)C(=O)CO2 (stereo not drawn),114.5
26,Cc1ccc(CSCCn2nc3ccccn3c2=O)cc1,-0.2652

row,SMILES,Percent Effect [%]
1,Cc1nnc(CCNC(=O)[C@H]2CNC[C@@H](C(=O)N3CCCC3)C2)s1,111.1
2,Cc1cc(NC(=O)N(CC2CCOC2)C2CC2)no1 (stereo not drawn),-8.865
3,CC(Cc1cn(CCc2nnn[nH]2)nn1)c1ccccc1 (stereo not drawn),103.4
4,O=C(O)C(F)(F)F.c1ccc(C[C@H]2CN(C3CCOCC3)CC[C@H]2OCC2CC2)cc1,-4.378
5,Cc1nc2c(c(NCc3cc4ccccc4s3)n1)CCNCC2,-2.145
6,CC(C)CN1CC(O)CN(S(=O)(=O)c2ccc(F)cc2)CC1=O (stereo not drawn),103.6
7,O=C(O)C(F)(F)F.O=C(O)[C@]12CCCN(C3CCOC3)C[C@H]1CN(c1nncs1)C2 (stereo partly drawn),113.4
8,COc1cc(C2CC(=O)Oc3cc(C)[nH]c(=O)c32)ccc1OC(F)F (stereo not drawn),2.33
9,Cn1cccc(NC(=O)N2CCC(CSc3ccccc3)C2)c1=O (stereo not drawn),-5.186
10,CCCNC(=O)CN1CCC(NCc2c(C)nn(C)c2OC)CC1,-12.27
11,O=C1N(c2ccc(Br)cc2)Cc2n[nH]c(=O)n21,-3.118
12,O=C(CCn1cncn1)NCCOc1cccc(Cl)c1,114.1
13,COC(=O)C1CCCN1C(=O)c1cc(CC(C)C)no1 (stereo not drawn),-6
14,CC(C(=O)NCc1cccs1)N1CCN(Cc2nccn2C)CC1 (stereo not drawn),4.204
15,Cc1noc(C)c1C1CCCN1C(=O)CN1CC2(CCNCC2)OC1=O (stereo not drawn),-18.41
16,O=C(CN1C=Nc2ccccc2S1(=O)=O)NCCc1cccs1,3.571
17,Cc1[nH]c2c(F)cccc2c1CC(=O)NCc1csc(N(C)C)n1,-5.819
18,CCn1ncc2c1C(COC)CN(S(=O)(=O)N(C)C)C2.O=C(O)C(F)(F)F (stereo not drawn),-1.525
19,CCC(=O)N1CCN(C(=O)Nc2cccc(C#N)c2)[C@H]2CS(=O)(=O)C[C@H]21,-1.601
20,O=C(Nc1ccccc1CCc1ccccn1)NC1CCOCC1,-7.389
21,N#Cc1cc(C#N)c(SCCC(=O)Nc2ccc(F)cc2)nc1N,-13.62
22,O=C(NC1CC1)NC(c1cc(F)ccc1F)C1CC1 (stereo not drawn),-0.2014
23,CCOc1ccc(S(=O)(=O)NCCc2ccc(N(C)C)cc2)cc1C,13.74
24,CN(CC(=O)N1CC(C)(C)[C@](O)(C2CC2)C1)Cc1ccncc1,-13.6
25,O=C(COc1ccccc1)N1CCC[C@]2(C[C@H](OCC3CC3)CO2)C1,5.425
26,Cc1noc([C@@H]2C[C@H](NC(=O)C3CCCCC3)CN2C)n1,-5.582

row,SMILES,Percent Effect [%]
1,C[S+]([O-])c1nncn1CCc1ccccc1 (stereo not drawn),-4.603
2,O=C(NC1CC2(CCN(CCO)CC2)c2ccccc21)c1ccno1.O=C(O)C(F)(F)F (stereo not drawn),-3.484
3,N#Cc1ccccc1N1CCCN(C(=O)CCc2nccs2)CC1,6.343
4,Cc1ncc(CNC(=O)CCc2c(C)noc2C)c(C2CCCN2C)n1 (stereo not drawn),116.8
5,CC(NCc1cccc2c1OCCO2)c1cc2c(cc1Br)OCCO2 (stereo not drawn),-2.569
6,CN(C)CCN1CCO[C@H]2CN(C(=O)C3CCOCC3)C[C@H]21,-13.47
7,Cc1ccc(O)c(C(=O)N2CCC(CN3CCCCCC3)CC2)c1,5.424
8,CC1CN(c2ncnc3ccccc23)CCO1 (stereo not drawn),-1.794
9,O=C(c1ccsc1)N1CC(c2nc(-c3ccc[nH]c3=O)no2)C1,-1.062
10,COC(=O)C1CCN(C(=O)c2cccc(NS(C)(=O)=O)c2C)CC1,5.787
11,COCC1CN(S(=O)(=O)Cc2ccc(C)cc2)Cc2c1cnn2C.O=C(O)C(F)(F)F (stereo not drawn),-11.46
12,CCn1c(C2CCN(Cc3cc(C)n(NC(C)=O)c3C)CC2)n[nH]c1=O,1.026
13,Fc1cnc(N2CCOCC3(CCCN(c4nncs4)C3)C2)nc1 (stereo not drawn),-12.3
14,Cc1nc([C@H]2C[C@@H]3CCN(Cc4cnn(C)c4)C[C@H]3O2)sc1C,3.707
15,Cc1cc(Cn2cc(C(C)Cc3ccc4c(c3)OCO4)nn2)n[nH]1 (stereo not drawn),3.819
16,COCC(=O)Nc1ccc([C@@H](O)[C@H]2COCC(=O)N2C)cc1,-3.081
17,COCCN1CCC2(C1)c1ccccc1S(=O)(=O)N2Cc1ccccc1.O=C(O)C(F)(F)F (stereo not drawn),6.934
18,COc1ccncc1NC(=O)C1(c2ccc(F)cc2)CCC1,-2.782
19,CSc1ccc(CNC(=O)NCC(O)c2cccc(F)c2)cc1 (stereo not drawn),106.1
20,CN(C)C(=O)N1CCC(c2nc3ccc(-c4ccccc4)cn3n2)CC1,107
21,CCc1nnc(CN2CCOC(Cn3cc(C)cn3)C2)o1 (stereo not drawn),101
22,CC(C)CNC(=O)N1CCC2(CCCO2)C1 (stereo not drawn),14.05
23,CCc1ccc(NC(=O)N2Cc3c(CN(C)C)nn(C)c3C2)cc1.O=C(O)C(F)(F)F,-20.31
24,COCCc1noc(CN2CCCCC2Cn2cccn2)n1 (stereo not drawn),100.4
25,O=C(c1cnc(C2CC2)s1)N1CCCC(n2cccn2)C1 (stereo not drawn),6.794
26,O=C(CCCc1nnc(-c2ccccc2)o1)N1CCN(CCO)CC1,-6.561

row,SMILES,Percent Effect [%]
1,CN1CCN(S(C)(=O)=O)c2ccc(F)cc21,-0.158
2,COC(=O)NCC(=O)NCC1(c2c(F)cccc2F)CCCC1,1.826
3,Cc1n[nH]cc1CNC1(Cc2ccc(Br)cc2)CCCCC1,13.31
4,CCCC(=O)N1CCC(C(=O)NCCNc2ncccn2)CC1,97.7
5,Cc1nn(C)c(Cl)c1C(=O)NCC1(C(N)=O)CCOCC1,99.78
6,CN(CCc1ccccc1)Cc1cnc(C2(C)CCCCO2)nc1 (stereo not drawn),153.2
7,Cc1ccc2c(n1)N(C)CCN(C(=O)NC(C)C)C2.O=C(O)C(F)(F)F,-4.064
8,O=C(c1ccc2c(c1)CCC2)N1C[C@@H](CN2CCOCC2)[C@@H](CO)C1,-9.126
9,Cc1ncc(CN2CCC3(CC2)CC(=O)N(C)C3)cn1,-13.29
10,O=C(CCC1CCCCO1)NCc1cnn(-c2ccc(F)cc2F)c1 (stereo not drawn),2.583
11,O=C(C1CC1)N1CCc2[nH]cnc2C12CCN(C1CCOCC1)CC2,-3.543
12,CC(C)Nc1nc2c(c(N(C)C)n1)CCN(Cc1nccn1C)CC2.O=C(O)C(F)(F)F,-14.43
13,CC(C)N(C)Cc1cn2c(n1)CN(C(=O)Cc1ccccc1)CC2.O=C(O)C(F)(F)F,114
14,COc1ccc(CN2CCN(CCn3ccnc3)CC2)cc1F,154.2
15,COCCN1C2(CCN(CC3CC3)C2)c2ccccc2S1(=O)=O.O=C(O)C(F)(F)F (stereo not drawn),102.4
16,CN1CCC(CNC(=O)c2ccc(O)nc2)c2ccccc21 (stereo not drawn),-12.01
17,CC(=O)N1C[C@@H](F)[C@@H](OCc2nc3ccc(C#N)cc3[nH]2)C1,-0.3332
18,CN(C)c1nc(N)nc(CN2CCC(c3nc4ccccc4o3)CC2)n1,-47.21
19,CCC(CNC(=O)c1cc(OC)ccc1Br)N1CCc2ccccc2C1 (stereo not drawn),-23.56
20,Cn1nc(C#N)c2c1CN(C(=O)c1cccnc1)CCC2.O=C(O)C(F)(F)F,29.43
21,COc1ccccc1OCCNC(=O)N1CCC(n2cncn2)CC1,92.74
22,O=C(c1ccnnc1)N1CCc2onc(CN3CCCC3)c2C1,-11.85
23,CN(C)C(=O)c1ccc(CNC(=O)NCCN(C)C2CCCC2)cc1,0.2327
24,O=C(O)C(F)(F)F.O=C1CCCN1Cc1nnc2n1CCN(Cc1ccco1)CC2,95.89
25,NCC1Cc2cc(-c3cncc(C(=O)N4CCCCC4)n3)cc(F)c2O1 (stereo not drawn),-1.954

# Source: ChEMBL document CHEMBL3988442, “University of Dundee, Small-Polar-MMV Screening Library” (2021)
